The source of these data is paper PMC7862700, “An all-to-all approach to the identification of sequence-specific readers for epigenetic DNA modifications on cytosine”.

The target of one experiment is T1, ETV7 (Homo sapiens, UniProt Q9Y603 1-341).
T1 sequence: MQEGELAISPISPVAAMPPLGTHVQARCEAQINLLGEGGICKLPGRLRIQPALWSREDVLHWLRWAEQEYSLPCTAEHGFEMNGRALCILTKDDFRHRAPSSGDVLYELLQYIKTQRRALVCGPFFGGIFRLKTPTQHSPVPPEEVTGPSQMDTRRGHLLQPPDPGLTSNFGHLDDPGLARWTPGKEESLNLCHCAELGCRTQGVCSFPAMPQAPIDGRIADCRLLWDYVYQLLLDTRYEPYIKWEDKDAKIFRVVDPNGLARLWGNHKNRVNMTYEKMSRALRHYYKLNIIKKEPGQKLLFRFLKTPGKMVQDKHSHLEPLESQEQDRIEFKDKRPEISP
Nature of the experiment: DAPPL (digital affinity profiling via proximity ligation, sequencing); 10 mM Tris-HCl pH 7.5, 50 mM NaCl, 1 mM DTT, 4% glycerol, room temperature, 30 min; GST-TFs on glutathione beads, 16-mer random dsDNA library, 0.1% formaldehyde crosslink after washing; high values mean tight binding. Particulars: protein: recombinant; tags: N-terminal GST; dsDNA, one strand shown. The method, boiled down: (§1)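 Pools of DNA-barcoded human transcription factors, expressed in yeast as GST fusions on glutathione beads and combined with a tag-only sample, were incubated with 200 nmole of a 16-mer random double-stranded DNA library. Incubation took 30 min at room temperature in Tris/NaCl/DTT/glycerol buffer and was followed by washing, 0.1% formaldehyde crosslinking, proximity ligation (BsaI/T4 ligase, 1 h, 37 °C), PCR amplification and sequencing on an Illumina NextSeq500. Binding signal is the ratio of a hexamer's read frequency for a factor to its frequency for the tag-only sample.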
In the case of TACCAT, the binding signal is 1.16 fold enrichment (6-mer frequency, TF over GST control).

In the case of GTTCCT, the binding signal was 1.67 fold enrichment (6-mer frequency, TF over GST control).

Take CCGCCT: the binding signal was 1.52 fold enrichment (6-mer frequency, TF over GST control).

Regarding AAATTG, the binding signal is 1.25 fold enrichment (6-mer frequency, TF over GST control).

For the sequence AAAAAG, the binding signal was 1.32 fold enrichment (6-mer frequency, TF over GST control).

On to TATTTT, for which the binding signal is 1.49 fold enrichment (6-mer frequency, TF over GST control).

Turning to CTTCGT, the binding signal was 1.4 fold enrichment (6-mer frequency, TF over GST control).

In the case of GTTATT, the binding signal was 1.29 fold enrichment (6-mer frequency, TF over GST control).

Take CCTGCT: the binding signal was 1.65 fold enrichment (6-mer frequency, TF over GST control).

On to CTAGCA, for which the binding signal was 1.33 fold enrichment (6-mer frequency, TF over GST control).

In the case of ATGACC, the binding signal is 1.51 fold enrichment (6-mer frequency, TF over GST control).

On to CTTCCG, for which the binding signal was 7.48 fold enrichment (6-mer frequency, TF over GST control).

As for AATGAC, the binding signal was 1.29 fold enrichment (6-mer frequency, TF over GST control).

ACCGAT: the binding signal was 1.08 fold enrichment (6-mer frequency, TF over GST control).

Consider ATACGA, for which the binding signal was 1.11 fold enrichment (6-mer frequency, TF over GST control).

As to TCTCGA, the binding signal was 1.47 fold enrichment (6-mer frequency, TF over GST control).

Turning to TGACCG, the binding signal was 1.49 fold enrichment (6-mer frequency, TF over GST control).

For TCTGCA, the binding signal is 1.28 fold enrichment (6-mer frequency, TF over GST control).

For the sequence TACGAC, the binding signal is 1.18 fold enrichment (6-mer frequency, TF over GST control).

As for TAAGTA, the binding signal is 1.13 fold enrichment (6-mer frequency, TF over GST control).

Take GTTCTC: the binding signal was 1.26 fold enrichment (6-mer frequency, TF over GST control).

With TTTTAA, the binding signal is 1.32 fold enrichment (6-mer frequency, TF over GST control).

ATGCTT: the binding signal was 1.33 fold enrichment (6-mer frequency, TF over GST control).

As for ATCCTG, the binding signal is 1.51 fold enrichment (6-mer frequency, TF over GST control).

Turning to ACACTT, the binding signal is 1.78 fold enrichment (6-mer frequency, TF over GST control).

On to ATTCTC, for which the binding signal was 1.23 fold enrichment (6-mer frequency, TF over GST control).

On to TCTTTG, for which the binding signal is 1.27 fold enrichment (6-mer frequency, TF over GST control).

In the case of CAATTC, the binding signal is 1.24 fold enrichment (6-mer frequency, TF over GST control).

In the case of TAATTT, the binding signal was 1.37 fold enrichment (6-mer frequency, TF over GST control).

Consider ACTGAT, for which the binding signal is 1.13 fold enrichment (6-mer frequency, TF over GST control).

In the case of TTTTTG, the binding signal was 1.25 fold enrichment (6-mer frequency, TF over GST control).

With TTTTCG, the binding signal is 1.2 fold enrichment (6-mer frequency, TF over GST control).

With TCGACT, the binding signal is 1.32 fold enrichment (6-mer frequency, TF over GST control).

As for TTATGT, the binding signal is 1.3 fold enrichment (6-mer frequency, TF over GST control).

For TTATCT, the binding signal is 1.15 fold enrichment (6-mer frequency, TF over GST control).

For the sequence CCGTTC, the binding signal was 1.32 fold enrichment (6-mer frequency, TF over GST control).

Take AAACTA: the binding signal is 1.31 fold enrichment (6-mer frequency, TF over GST control).

For TACATG, the binding signal was 1.25 fold enrichment (6-mer frequency, TF over GST control).

For the sequence GTTGCT, the binding signal was 1.38 fold enrichment (6-mer frequency, TF over GST control).

Another experiment deals with T2, ELF5 (Homo sapiens, UniProt Q9UKW6-2 1-255).
T2 sequence: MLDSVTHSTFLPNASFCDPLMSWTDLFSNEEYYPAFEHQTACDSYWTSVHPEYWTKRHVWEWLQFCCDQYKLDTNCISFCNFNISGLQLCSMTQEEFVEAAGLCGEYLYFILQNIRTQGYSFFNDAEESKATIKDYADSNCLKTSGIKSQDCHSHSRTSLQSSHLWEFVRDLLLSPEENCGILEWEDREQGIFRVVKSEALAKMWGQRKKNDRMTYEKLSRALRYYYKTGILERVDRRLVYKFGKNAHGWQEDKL
Described as above. Conditions: protein: recombinant; tags: N-terminal GST; dsDNA, one strand shown. The method, boiled down: as §1
Consider TACCAT, for which the binding signal was 1.14 fold enrichment (6-mer frequency, TF over GST control).

For the sequence GTTCCT, the binding signal is 2.54 fold enrichment (6-mer frequency, TF over GST control).

Take CCGCCT: the binding signal is 1.84 fold enrichment (6-mer frequency, TF over GST control).

With AAATTG, the binding signal was 1.22 fold enrichment (6-mer frequency, TF over GST control).

For AAAAAG, the binding signal was 1.24 fold enrichment (6-mer frequency, TF over GST control).

TATTTT: the binding signal is 1.29 fold enrichment (6-mer frequency, TF over GST control).

Regarding CTTCGT, the binding signal was 1.3 fold enrichment (6-mer frequency, TF over GST control).

With GTTATT, the binding signal is 1.21 fold enrichment (6-mer frequency, TF over GST control).

Regarding CCTGCT, the binding signal was 1.84 fold enrichment (6-mer frequency, TF over GST control).

Take CTAGCA: the binding signal is 1.12 fold enrichment (6-mer frequency, TF over GST control).

As for ATGACC, the binding signal was 1.56 fold enrichment (6-mer frequency, TF over GST control).

Regarding CTTCCG, the binding signal is 11.4 fold enrichment (6-mer frequency, TF over GST control).

AATGAC: the binding signal is 1.36 fold enrichment (6-mer frequency, TF over GST control).

With ACCGAT, the binding signal is 1.04 fold enrichment (6-mer frequency, TF over GST control).

For ATACGA, the binding signal was 1.17 fold enrichment (6-mer frequency, TF over GST control).

Consider TCTCGA, for which the binding signal is 1.27 fold enrichment (6-mer frequency, TF over GST control).

As for TGACCG, the binding signal is 1.4 fold enrichment (6-mer frequency, TF over GST control).

Turning to TCTGCA, the binding signal was 1.29 fold enrichment (6-mer frequency, TF over GST control).

For TACGAC, the binding signal was 1.29 fold enrichment (6-mer frequency, TF over GST control).

As for TAAGTA, the binding signal was 1.25 fold enrichment (6-mer frequency, TF over GST control).

For GTTCTC, the binding signal was 1.25 fold enrichment (6-mer frequency, TF over GST control).

Consider TTTTAA, for which the binding signal is 1.17 fold enrichment (6-mer frequency, TF over GST control).

Regarding ATGCTT, the binding signal was 1.38 fold enrichment (6-mer frequency, TF over GST control).

For ATCCTG, the binding signal was 1.84 fold enrichment (6-mer frequency, TF over GST control).

For the sequence ACACTT, the binding signal was 2.02 fold enrichment (6-mer frequency, TF over GST control).

On to ATTCTC, for which the binding signal is 1.26 fold enrichment (6-mer frequency, TF over GST control).

TCTTTG: the binding signal is 1.09 fold enrichment (6-mer frequency, TF over GST control).

As to CAATTC, the binding signal was 1.25 fold enrichment (6-mer frequency, TF over GST control).

Take TAATTT: the binding signal was 1.46 fold enrichment (6-mer frequency, TF over GST control).

For ACTGAT, the binding signal was 1.22 fold enrichment (6-mer frequency, TF over GST control).

Turning to TTTTTG, the binding signal was 1.27 fold enrichment (6-mer frequency, TF over GST control).

With TTTTCG, the binding signal is 1.3 fold enrichment (6-mer frequency, TF over GST control).

Turning to TCGACT, the binding signal is 1.28 fold enrichment (6-mer frequency, TF over GST control).

For TTATGT, the binding signal was 1.23 fold enrichment (6-mer frequency, TF over GST control).

Regarding TTATCT, the binding signal was 1.22 fold enrichment (6-mer frequency, TF over GST control).

As for CCGTTC, the binding signal was 1.56 fold enrichment (6-mer frequency, TF over GST control).

For AAACTA, the binding signal is 1.32 fold enrichment (6-mer frequency, TF over GST control).

As for TACATG, the binding signal was 1.16 fold enrichment (6-mer frequency, TF over GST control).

For the sequence GTTGCT, the binding signal was 1.27 fold enrichment (6-mer frequency, TF over GST control).
